The record followed here is PubChem BioAssay (NCATS).

One test has as its system C33A. Description: Primary qHTS to identify gynecologic anti-cancer compounds using libraries of approved drugs and bioactive compounds (AID 1345084). Note: nearly all actives have a fitted effect of over 55% in size. To be noted: Gynecologic cancer cell panel viability, ATPlite luminescence, 48 h; series mostly up to 57.5 µM. Put shortly:
(§1)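 Measured: luminescence after ATPlite addition (15 min, RT). Exposure: 48 h, 37 C, 5% CO2.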

The test system of the next test is CAOV3. The description is as above. To be noted: Gynecologic cancer cell panel viability, ATPlite luminescence, 48 h; series mostly up to 57.5 µM. Put shortly:
as §1

The test system of a further test is CASKI. The test is described as above. To be noted: Gynecologic cancer cell panel viability, ATPlite luminescence, 48 h; series mostly up to 57.5 µM. Put shortly:
as §1

The next test concerns Es-2. Described as above. To be noted: Gynecologic cancer cell panel viability, ATPlite luminescence, 48 h; series mostly up to 57.5 µM. The gist of the method:
as §1

A further test deals with HeLa. Described as above. To be noted: Gynecologic cancer cell panel viability, ATPlite luminescence, 48 h; series mostly up to 57.5 µM. The gist of the method:
as §1

The next test concerns JEG-3. The description is as above. To be noted: Gynecologic cancer cell panel viability, ATPlite luminescence, 48 h; series mostly up to 57.5 µM. Put shortly: as §1
The test system of a further test is WaGa. Description: qHTS assay to identify novel small-molecules to repurpose for Merkel cell carcinoma treatment (AID 1296009). Note: nearly all actives have a fitted effect of over 60% in size. To be noted: MCC and control cell lines, CellTiter-Glo viability, 72 h; series mostly up to 46 µM. Put shortly: (§2)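 Cells exposed to NPC (8-point) and MIPE (11-point) compound dilutions for 72 hr at 37 degree celsius; viability read by CellTiter-Glo luminescence, normalized to no-cell and DMSO in-plate controls.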

In a further test the test system is Hek293T. The experiment in a line: Primary qHTS to identify gynecologic anti-cancer compounds using libraries of approved drugs and bioactive compounds (AID 1345084). Note: nearly all actives have a fitted effect of over 55% in size. To be noted: Gynecologic cancer cell panel viability, ATPlite luminescence, 48 h, control line for the selectivity index; series mostly up to 57.5 µM. The gist of the method: as §1
A further test concerns UISO. The experiment in a line: qHTS assay to identify novel small-molecules to repurpose for Merkel cell carcinoma treatment (AID 1296009). Note: nearly all actives have a fitted effect of over 60% in size. To be noted: MCC and control cell lines, CellTiter-Glo viability, 72 h; series mostly up to 46 µM. The gist of the method: as §2

Structures are written as SMILES. Records with an inconclusive call do not appear. Activity calls are given as the source filed them. Calls come from the whole dose curve; as a rule, active = well fitted curve in the direction sought with a large enough effect; inconclusive = small, poorly fitted or top-dose-only effect, or another doubt; inactive = no such curve, though single readings can be large; an effect the other way counts as inactive or inconclusive.
Potency is the fitted concentration of half-maximal effect.

In the case of `CCNC(=O)N1CCN(CCCC(c2ccc(F)cc2)c2ccc(F)cc2)CC1`, the Potency entry with C33A, in the test with CAOV3, in the test on CASKI, with Es-2, with HeLa and in the test on JEG-3 was “inactive” each time.
As for `CC(C)(C)c1ccc(C(=O)CCCN2CCC(OC(c3ccccc3)c3ccccc3)CC2)cc1`, the Potency was 15 µM (active) in the test with WaGa and 28.2 µM (active) with CAOV3. In addition, the Potency result in the test on C33A, in the test on CASKI, with Es-2, in the test on HeLa and with JEG-3 was “inactive” in each case.
Take `COc1ccc([C@@H]2Sc3ccccc3N(CCN(C)C)C(=O)[C@@H]2OC(C)=O)cc1`: the Potency entry in the test with C33A, in the test with CASKI, in the test on Es-2, in the test on HeLa, in the test on Hek293T and in the test with JEG-3 was “inactive” in each case.
Take `COCC(=O)O[C@]1(CCN(C)CCCc2nc3ccccc3[nH]2)CCc2cc(F)ccc2[C@@H]1C(C)C`: the Potency result in the test with Es-2, in the test with HeLa and with Hek293T was “inactive” each time.
As to `O=c1[nH]c(=O)n([C@H]2C[C@H](O)[C@@H](CO)O2)cc1Br`, the Potency result in the test with C33A, in the test with CASKI, in the test with Es-2, in the test on HeLa, in the test with Hek293T and in the test with JEG-3 was “inactive” each time.
For `CCN(CC)CCCN(c1ccccc1)C1Cc2ccccc2C1`, the Potency entry in the test with UISO, in the test on CASKI, with Es-2, in the test on HeLa and in the test on JEG-3 was “inactive” each time.
For `CC(C)COCC(CN(Cc1ccccc1)c1ccccc1)N1CCCC1` (configuration not stated), the Potency in the test with CAOV3 is 25.1 µM (active). Besides, the Potency entry with CASKI, in the test on Es-2 and in the test on HeLa was “inactive” each time.
Regarding `CN(C)CCCN1c2ccccc2Sc2ccc(C(F)(F)F)cc21`, the Potency in the test on WaGa was 26.6 µM (active). The Potency result with HeLa and in the test on JEG-3 was “inactive” in each case.
In the case of `COc1cc2c(cc1OC)-c1cc(=Nc3c(C)cc(C)cc3C)n(C)c(=O)n1CC2`, the Potency result with CAOV3 and in the test on Hek293T was “inactive” each time.
With `CNCCCN1c2ccccc2CCc2ccccc21`, the Potency entry in the test with C33A, with Es-2, with HeLa, with Hek293T and in the test with JEG-3 was “inactive” in each case.
Consider `CN(C)CCCN1c2ccccc2Sc2ccccc21`, for which the Potency result in the test with C33A, in the test on CAOV3, with CASKI, in the test with Es-2, with HeLa and in the test on Hek293T was “inactive” each time. Moreover, the Potency result with JEG-3 is “inactive”.
With `C[C@]12CC[C@@H]3c4ccc(O)cc4C[C@@H](CCCCCCCCCS(=O)CCCC(F)(F)C(F)(F)F)[C@H]3[C@@H]1CC[C@@H]2O` (some centres not stated), the Potency result in the test with WaGa, in the test on C33A, with CAOV3, in the test with CASKI, in the test with Es-2 and with HeLa was “inactive” each time. The Potency entry in the test with Hek293T and in the test with JEG-3 was “inactive” throughout.
For `COc1cc(C(=O)OCCCN2CCCN(CCCOC(=O)c3cc(OC)c(OC)c(OC)c3)CC2)cc(OC)c1OC`, the Potency result in the test with UISO, in the test on C33A, with HeLa, in the test with Hek293T and in the test with JEG-3 was “inactive” each time.
For `COCCOC(=O)C1=C(C)NC(C)=C(C(=O)OC(C)C)C1c1cccc([N+](=O)[O-])c1` (configuration not stated), the Potency in the test on WaGa was 26.6 µM (active). In addition, the Potency result with C33A, in the test with CAOV3, in the test with CASKI, with Es-2, in the test with HeLa and in the test on Hek293T was “inactive” in each case. In addition, the Potency entry in the test with JEG-3 was “inactive”.
In the case of `CO[C@@]1(NC(=O)CSCC#N)C(=O)N2C(C(=O)O)=C(CSc3nnnn3C)CS[C@@H]21`, the Potency result in the test with UISO, with C33A, in the test on CAOV3, in the test on CASKI, with Es-2 and with HeLa was “inactive” throughout. In addition, the Potency entry with Hek293T and in the test with JEG-3 was “inactive” throughout.
With `CCCCCCCC/C=C\CCCCCCCC(=O)NCc1ccc(O)c(OC)c1`, the Potency with C33A was 7.94 µM (active). Moreover, the Potency entry in the test on CAOV3, in the test on CASKI, in the test on Es-2, in the test with HeLa, with Hek293T and with JEG-3 was “inactive” each time.
Take `O=C1NCN(c2ccccc2)C12CCN(CCCC(c1ccc(F)cc1)c1ccc(F)cc1)CC2`: the Potency with CAOV3, in the test on Es-2 and in the test with JEG-3 was 31.6 µM (active) in each case.
In the case of `Fc1ccc(C(c2ccc(F)cc2)N2CCN(C/C=C/c3ccccc3)CC2)cc1`, the Potency result with UISO, with Es-2, with HeLa, in the test on Hek293T and in the test with JEG-3 was “inactive” each time.
Regarding `Cc1cc(C)c(/C=C2\C(=O)Nc3ccccc32)[nH]1`, the Potency entry in the test on WaGa, with C33A, with CAOV3, in the test with CASKI, with Es-2 and in the test with Hek293T was “inactive” throughout. The Potency result with JEG-3 is “inactive”.
`CCCC(C(=O)OCCN(CC)CC)(c1ccccc1)c1ccccc1`: in the test with UISO, the Potency was 26.6 µM (active). In addition, the Potency entry in the test with CASKI and in the test on JEG-3 was “inactive” in each case.
Turning to `COC(=O)[C@H]1[C@H]2C[C@@H]3c4[nH]c5cc(OC)ccc5c4CCN3C[C@H]2C[C@@H](OC(=O)c2cc(OC)c(OC)c(OC)c2)[C@@H]1OC`, the Potency result with C33A, in the test with CAOV3, in the test on CASKI, in the test on Es-2, in the test with HeLa and in the test on Hek293T was “inactive” throughout. Further, the Potency entry with JEG-3 was “inactive”.
`OCCN1CCN(CC/C=C2/c3ccccc3Sc3ccc(C(F)(F)F)cc32)CC1`: the Potency entry with C33A, in the test with CASKI, with HeLa and in the test with JEG-3 was “inactive” in each case.
Regarding `CCCCNc1c(C(=O)OCC)c(C)nc2c1cnn2CC`, the Potency result with WaGa, in the test on C33A, in the test on CAOV3, with CASKI, in the test on Es-2 and in the test with HeLa was “inactive” throughout. The Potency result with Hek293T and in the test with JEG-3 was “inactive” throughout.
